Records with an inconclusive call do not appear. Activity calls are given as the source filed them. Unless noted, calls come from the whole dose curve; as a rule, active = well fitted curve in the direction sought with a large enough effect; inconclusive = small, poorly fitted or top-dose-only effect, or another doubt; inactive = no such curve, though single readings can be large; an effect the other way counts as inactive or inconclusive.
Legend:
[1] = target: ATP-dependent 6-phosphofructokinase (Trypanosoma brucei brucei) (UniProt O15648); test: qHTS Assay to Find Inhibitors of T. brucei phosphofructokinase: hit validation (AID 492961);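 note: luminescence reports ADP formed as PFK phosphorylates fructose-6-phosphate with ATP; % is set by controls: 0 for no effect and ±100 for the full control effect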
In short: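 Inhibition of parasite PFK is measured as reduced ADP formation, quantified via luciferase after ATP depletion. Assay used 0.1 mM ATP, 0.5 mM F6P, 1.25 nM enzyme, 45 min incubation.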

[2] = target: Ubiquitin carboxyl-terminal hydrolase 1 (Homo sapiens) (UniProt O94782); test: Inhibitors of USP1/UAF1: Pilot qHTS (AID 504865);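 note: rhodamine fluorescence freed from ubiquitin-rhodamine substrate followed over time; top concentration of the series differs between compounds; % is set by controls: 0 for no effect and ±100 for the full control effect; nearly all actives have a fitted effect of over 35% in size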
In short: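 1nM USP1/UAF1 + cpd, 15 min RT; start w/ Ub-Rho 150nM final; kinetic FL 480/540 nm, 6 reads q60 s. Buffer 50mM HEPES pH 7.8, 0.5mM EDTA, 1mM TCEP, 0.01% Tween-20, 0.1 mg/ml BSA.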

[3] = target: Luciferin 4-monooxygenase (Photinus pyralis) (UniProt P08659); test: Biochemical firefly luciferase enzyme assay for NPC (AID 624030);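 note: purified P. pyralis luciferase at 10 nM with luciferin and ATP substrate; 0% = DMSO and -100% = full luciferase inhibition by PTC124 control; nearly all actives have a fitted effect of over 70% in size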
In short: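 Purified P. pyralis luciferase at 10 nM in 50 mM Tris Acetate (final), luminescence read within 5 minutes of enzyme addition to compounds. Activity normalised to PTC124 versus DMSO; concentration-response curves classed by r2, magnitude and activity.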

[4] = S16 Schwann cell viability assay (CellTiter-Glo assay) (AID 624031);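 note: cellular ATP luminescence as a viability measure; plate controls were DMSO-treated cells for no effect and cell-free wells for full effect; nearly all actives have a fitted effect of over 70% in size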
In short: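 Luminescent ATP read-out (CellTiter-Glo) after 24 h compound exposure of native S16 rat Schwann cells at 37 °C. Signals were normalized between cell-free wells and DMSO-treated cells, set as 0% activity.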

[5] = S16 Schwann cell PMP22 intronic element firefly luciferase assay (AID 624032);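 note: plate controls were DMSO for no effect and PTC124 positive control mean for full effect; nearly all actives have a fitted effect of over 30% in size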
In short: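 Rat S16 Schwann cells stably carrying firefly luciferase driven by a PMP22 intronic element, in 10% FBS, treated 24 h at 37 C. ONE-Glo luminescence normalized to PTC124 control and DMSO (0%); curves classed by r2, magnitude and activity.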

[6] = S16 Schwann cell PMP22 intronic element beta-lactamase assay (AID 624044; calls by dose curve;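 note: 0% = DMSO and -100% = potassium clavulanate positive control; nearly all actives have a fitted effect of over 15% in size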); conditions: S16 rat Schwann cells, PMP22 element beta-lactamase FRET, 24 h; ratio activity, negative = inhibition: at 38.3 µM (top of the series)
In short: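 Rat S16 Schwann cells with beta-Lac driven by a PMP22 intronic element, compound-treated 24 h at 37 °C. LiveBLAzer FRET B/G read: 460 nm normalized to potassium clavulanate vs DMSO; 535 nm FRET as viability; concentration-effect curves classified.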

[7] = qHTS profiling for inhibitors of Plasmodium falciparum proliferation (AID 504749);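 note: 0% = DMSO vehicle and full inhibition = artemisinin control; nearly all actives have a fitted effect of over 60% in size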; conditions: P. falciparum in erythrocytes, SYBR Green DNA, 72 h, at 28.7 µM (top of the series)
In short: (§1)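 Readout was DNA-dye fluorescence from lysed cultures, ex 485/em 535 nm. Parasitized red cells had grown 72 h with compound; data scaled between 0.29 uM artemisinin and DMSO wells and corrected using vehicle-only plates.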

3D7 = test: as above; conditions: P. falciparum in erythrocytes, SYBR Green DNA, 72 h; series mostly up to 28.7 µM
In short: as §1

7G8 = test: as above; conditions: P. falciparum in erythrocytes, SYBR Green DNA, 72 h; series mostly up to 28.7 µM
In short: as §1

AA1029 = test: as above; conditions: P. falciparum in erythrocytes, SYBR Green DNA, 72 h; series mostly up to 28.7 µM
In short: as §1

AS120 = test: as above; conditions: P. falciparum in erythrocytes, SYBR Green DNA, 72 h; series mostly up to 28.7 µM
In short: as §1

ATS189 = test: as above; conditions: P. falciparum in erythrocytes, SYBR Green DNA, 72 h; series mostly up to 28.7 µM
In short: as §1

ATS95 = test: as above; conditions: P. falciparum in erythrocytes, SYBR Green DNA, 72 h; series mostly up to 28.7 µM
In short: as §1

C2A = test: as above; conditions: P. falciparum in erythrocytes, SYBR Green DNA, 72 h; series mostly up to 28.7 µM
In short: as §1

CP185 = test: as above; conditions: P. falciparum in erythrocytes, SYBR Green DNA, 72 h; series mostly up to 28.7 µM
In short: as §1

CP191 = test: as above; conditions: P. falciparum in erythrocytes, SYBR Green DNA, 72 h; series mostly up to 28.7 µM
In short: as §1

CP192 = test: as above; conditions: P. falciparum in erythrocytes, SYBR Green DNA, 72 h; series mostly up to 28.7 µM
In short: as §1

CP194 = test: as above; conditions: P. falciparum in erythrocytes, SYBR Green DNA, 72 h; series mostly up to 28.7 µM
In short: as §1

CP201 = test: as above; conditions: P. falciparum in erythrocytes, SYBR Green DNA, 72 h; series mostly up to 28.7 µM
In short: as §1

CP203 = test: as above; conditions: P. falciparum in erythrocytes, SYBR Green DNA, 72 h; series mostly up to 28.7 µM
In short: as §1

CP211 = test: as above; conditions: P. falciparum in erythrocytes, SYBR Green DNA, 72 h; series mostly up to 28.7 µM
In short: as §1

CP215 = test: as above; conditions: P. falciparum in erythrocytes, SYBR Green DNA, 72 h; series mostly up to 28.7 µM
In short: as §1

CP217 = test: as above; conditions: P. falciparum in erythrocytes, SYBR Green DNA, 72 h; series mostly up to 28.7 µM
In short: as §1

CP237 = test: as above; conditions: P. falciparum in erythrocytes, SYBR Green DNA, 72 h; series mostly up to 28.7 µM
In short: as §1

CP238 = test: as above; conditions: P. falciparum in erythrocytes, SYBR Green DNA, 72 h; series mostly up to 28.7 µM
In short: as §1

CP247 = test: as above; conditions: P. falciparum in erythrocytes, SYBR Green DNA, 72 h; series mostly up to 28.7 µM
In short: as §1

CP250 = test: as above; conditions: P. falciparum in erythrocytes, SYBR Green DNA, 72 h; series mostly up to 28.7 µM
In short: as §1

CP252 = test: as above; conditions: P. falciparum in erythrocytes, SYBR Green DNA, 72 h; series mostly up to 28.7 µM
In short: as §1

CP256 = test: as above; conditions: P. falciparum in erythrocytes, SYBR Green DNA, 72 h; series mostly up to 28.7 µM
In short: as §1

CP260 = test: as above; conditions: P. falciparum in erythrocytes, SYBR Green DNA, 72 h; series mostly up to 28.7 µM
In short: as §1

CP262 = test: as above; conditions: P. falciparum in erythrocytes, SYBR Green DNA, 72 h; series mostly up to 28.7 µM
In short: as §1

CP265 = test: as above; conditions: P. falciparum in erythrocytes, SYBR Green DNA, 72 h; series mostly up to 28.7 µM
In short: as §1

CP266 = test: as above; conditions: P. falciparum in erythrocytes, SYBR Green DNA, 72 h; series mostly up to 28.7 µM
In short: as §1

CP268 = test: as above; conditions: P. falciparum in erythrocytes, SYBR Green DNA, 72 h; series mostly up to 28.7 µM
In short: as §1

CP269 = test: as above; conditions: P. falciparum in erythrocytes, SYBR Green DNA, 72 h; series mostly up to 28.7 µM
In short: as §1

CP286 = test: as above; conditions: P. falciparum in erythrocytes, SYBR Green DNA, 72 h; series mostly up to 28.7 µM
In short: as §1

CP291 = test: as above; conditions: P. falciparum in erythrocytes, SYBR Green DNA, 72 h; series mostly up to 28.7 µM
In short: as §1

CP297 = test: as above; conditions: P. falciparum in erythrocytes, SYBR Green DNA, 72 h; series mostly up to 28.7 µM
In short: as §1

CP305 = test: as above; conditions: P. falciparum in erythrocytes, SYBR Green DNA, 72 h; series mostly up to 28.7 µM
In short: as §1

CP315 = test: as above; conditions: P. falciparum in erythrocytes, SYBR Green DNA, 72 h; series mostly up to 28.7 µM
In short: as §1

CP325 = test: as above; conditions: P. falciparum in erythrocytes, SYBR Green DNA, 72 h; series mostly up to 28.7 µM
In short: as §1

CP329 = test: as above; conditions: P. falciparum in erythrocytes, SYBR Green DNA, 72 h; series mostly up to 28.7 µM
In short: as §1

CP335 = test: as above; conditions: P. falciparum in erythrocytes, SYBR Green DNA, 72 h; series mostly up to 28.7 µM
In short: as §1

DFO2036 = test: as above; conditions: P. falciparum in erythrocytes, SYBR Green DNA, 72 h; series mostly up to 28.7 µM
In short: as §1

DIV14 = test: as above; conditions: P. falciparum in erythrocytes, SYBR Green DNA, 72 h; series mostly up to 28.7 µM
In short: as §1

DIV17 = test: as above; conditions: P. falciparum in erythrocytes, SYBR Green DNA, 72 h; series mostly up to 28.7 µM
In short: as §1

DIV30 = test: as above; conditions: P. falciparum in erythrocytes, SYBR Green DNA, 72 h; series mostly up to 28.7 µM
In short: as §1

Dd2 = test: as above; conditions: P. falciparum in erythrocytes, SYBR Green DNA, 72 h; series mostly up to 28.7 µM
In short: as §1

ECU = test: as above; conditions: P. falciparum in erythrocytes, SYBR Green DNA, 72 h; series mostly up to 28.7 µM
In short: as §1

FAB9 = test: as above; conditions: P. falciparum in erythrocytes, SYBR Green DNA, 72 h; series mostly up to 28.7 µM
In short: as §1

GB4 = test: as above; conditions: P. falciparum in erythrocytes, SYBR Green DNA, 72 h; series mostly up to 28.7 µM
In short: as §1

HB3 = test: as above; conditions: P. falciparum in erythrocytes, SYBR Green DNA, 72 h; series mostly up to 28.7 µM
In short: as §1

ICS = test: as above; conditions: P. falciparum in erythrocytes, SYBR Green DNA, 72 h; series mostly up to 28.7 µM
In short: as §1

JCK = test: as above; conditions: P. falciparum in erythrocytes, SYBR Green DNA, 72 h; series mostly up to 28.7 µM
In short: as §1

N140 = test: as above; conditions: P. falciparum in erythrocytes, SYBR Green DNA, 72 h; series mostly up to 28.7 µM
In short: as §1

P93_24 = test: as above; conditions: P. falciparum in erythrocytes, SYBR Green DNA, 72 h; series mostly up to 28.7 µM
In short: as §1

P94_40 = test: as above; conditions: P. falciparum in erythrocytes, SYBR Green DNA, 72 h; series mostly up to 28.7 µM
In short: as §1

PAD = test: as above; conditions: P. falciparum in erythrocytes, SYBR Green DNA, 72 h; series mostly up to 28.7 µM
In short: as §1

PC15 = test: as above; conditions: P. falciparum in erythrocytes, SYBR Green DNA, 72 h; series mostly up to 28.7 µM
In short: as §1

PC26 = test: as above; conditions: P. falciparum in erythrocytes, SYBR Green DNA, 72 h; series mostly up to 28.7 µM
In short: as §1

PC49 = test: as above; conditions: P. falciparum in erythrocytes, SYBR Green DNA, 72 h; series mostly up to 28.7 µM
In short: as §1

SC27B = test: as above; conditions: P. falciparum in erythrocytes, SYBR Green DNA, 72 h; series mostly up to 28.7 µM
In short: as §1

TAB109 = test: as above; conditions: P. falciparum in erythrocytes, SYBR Green DNA, 72 h; series mostly up to 28.7 µM
In short: as §1

TAB113 = test: as above; conditions: P. falciparum in erythrocytes, SYBR Green DNA, 72 h; series mostly up to 28.7 µM
In short: as §1

TAB165 = test: as above; conditions: P. falciparum in erythrocytes, SYBR Green DNA, 72 h; series mostly up to 28.7 µM
In short: as §1

W2 = test: as above; conditions: P. falciparum in erythrocytes, SYBR Green DNA, 72 h; series mostly up to 28.7 µM
In short: as §1

Chain of Luciferin 4-monooxygenase (Photinus pyralis) (P08659 whole entry, looked up): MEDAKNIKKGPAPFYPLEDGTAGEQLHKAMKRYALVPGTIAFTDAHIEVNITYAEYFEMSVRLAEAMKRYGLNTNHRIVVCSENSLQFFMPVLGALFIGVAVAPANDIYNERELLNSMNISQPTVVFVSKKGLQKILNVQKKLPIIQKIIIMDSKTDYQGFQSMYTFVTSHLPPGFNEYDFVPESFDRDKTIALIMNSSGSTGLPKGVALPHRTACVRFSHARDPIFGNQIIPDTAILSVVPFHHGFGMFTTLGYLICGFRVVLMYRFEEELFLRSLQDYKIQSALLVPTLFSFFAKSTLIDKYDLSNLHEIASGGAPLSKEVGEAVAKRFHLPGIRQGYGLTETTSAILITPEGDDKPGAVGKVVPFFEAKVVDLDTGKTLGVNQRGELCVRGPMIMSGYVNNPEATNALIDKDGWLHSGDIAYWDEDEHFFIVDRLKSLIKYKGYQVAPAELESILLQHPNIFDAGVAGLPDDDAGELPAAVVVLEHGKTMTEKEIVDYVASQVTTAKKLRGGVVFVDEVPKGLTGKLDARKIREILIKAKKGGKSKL
Chain of ATP-dependent 6-phosphofructokinase (Trypanosoma brucei brucei) (O15648 whole entry, looked up): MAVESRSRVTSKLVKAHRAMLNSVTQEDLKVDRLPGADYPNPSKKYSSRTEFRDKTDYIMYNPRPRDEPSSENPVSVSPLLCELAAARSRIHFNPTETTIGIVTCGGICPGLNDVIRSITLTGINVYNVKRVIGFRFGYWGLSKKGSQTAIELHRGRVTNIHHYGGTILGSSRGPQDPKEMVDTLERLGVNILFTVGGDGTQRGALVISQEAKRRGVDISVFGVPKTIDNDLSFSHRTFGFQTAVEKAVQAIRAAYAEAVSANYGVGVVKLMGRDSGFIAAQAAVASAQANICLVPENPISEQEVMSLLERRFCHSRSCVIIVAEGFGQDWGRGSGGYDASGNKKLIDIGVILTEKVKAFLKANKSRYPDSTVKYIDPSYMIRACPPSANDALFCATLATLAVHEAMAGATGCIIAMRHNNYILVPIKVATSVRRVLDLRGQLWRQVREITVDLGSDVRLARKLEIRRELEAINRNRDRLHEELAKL
Chain of Ubiquitin carboxyl-terminal hydrolase 1 (Homo sapiens) (O94782 whole entry, looked up): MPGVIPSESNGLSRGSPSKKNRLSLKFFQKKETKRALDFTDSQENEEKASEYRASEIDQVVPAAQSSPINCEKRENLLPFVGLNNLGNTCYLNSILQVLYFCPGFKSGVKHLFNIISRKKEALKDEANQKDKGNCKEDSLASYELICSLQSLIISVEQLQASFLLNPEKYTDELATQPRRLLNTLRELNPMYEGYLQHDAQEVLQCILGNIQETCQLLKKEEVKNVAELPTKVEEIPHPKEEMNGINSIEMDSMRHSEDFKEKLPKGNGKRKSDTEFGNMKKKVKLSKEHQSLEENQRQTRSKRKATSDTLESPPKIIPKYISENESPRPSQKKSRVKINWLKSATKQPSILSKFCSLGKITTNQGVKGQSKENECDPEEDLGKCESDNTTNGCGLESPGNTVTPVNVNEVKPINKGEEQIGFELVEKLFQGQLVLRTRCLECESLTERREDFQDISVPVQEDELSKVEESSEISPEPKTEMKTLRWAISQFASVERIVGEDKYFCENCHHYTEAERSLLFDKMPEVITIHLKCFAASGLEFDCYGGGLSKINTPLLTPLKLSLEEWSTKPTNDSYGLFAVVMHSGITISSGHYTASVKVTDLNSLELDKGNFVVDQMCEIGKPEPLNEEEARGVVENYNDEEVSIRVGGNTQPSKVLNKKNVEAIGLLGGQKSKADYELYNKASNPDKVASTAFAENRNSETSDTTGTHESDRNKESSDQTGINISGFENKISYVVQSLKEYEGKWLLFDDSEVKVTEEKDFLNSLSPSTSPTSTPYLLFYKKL

CCN(CC)C(=O)Nc1ccc(OC[C@H](O)CNC(C)(C)C)c(C(C)=O)c1
inactive: Potency [1] | Potency [2] | Potency [3] | Potency [4] | Potency [5] | Potency [6] | activity, negative = inhibition ([7]; parasite line A) 5.16% | activity, negative = inhibition ([7]; parasite line B) -3.7% | Potency (3D7) | Potency (7G8) | Potency (AA1029) | Potency (AS120) | Potency (ATS189) | Potency (ATS95) | Potency (C2A) | Potency (CP185) | Potency (CP191) | Potency (CP192) | Potency (CP194) | Potency (CP201) | Potency (CP203) | Potency (CP211) | Potency (CP215) | Potency (CP217) | Potency (CP237) | Potency (CP238) | Potency (CP247) | Potency (CP250) | Potency (CP252) | Potency (CP256) | Potency (CP260) | Potency (CP262) | Potency (CP265) | Potency (CP266) | Potency (CP268) | Potency (CP269) | Potency (CP286) | Potency (CP291) | Potency (CP297) | Potency (CP305) | Potency (CP315) | Potency (CP325) | Potency (CP329) | Potency (CP335) | Potency (DFO2036) | Potency (DIV14) | Potency (DIV17) | Potency (DIV30) | Potency (Dd2) | Potency (ECU) | Potency (FAB9) | Potency (GB4) | Potency (HB3) | Potency (ICS) | Potency (JCK) | Potency (N140) | Potency (P93_24) | Potency (P94_40) | Potency (PAD) | Potency (PC15) | Potency (PC26) | Potency (PC49) | Potency (SC27B) | Potency (TAB109) | Potency (TAB113) | Potency (TAB165) | Potency (W2)

From PubChem BioAssay (NCATS)
